# From PubChem BioAssay (NCATS)
# Results filed as inconclusive are left out. A number with no mark means an inactive call. Calls of active or inactive are those of the source. The call rests on the fitted dose curve; in most records, active means well fitted inhibition curve with a large enough effect; inconclusive means small, poorly fitted or top-dose-only effect; inactive means no such curve, though single readings can be large or run the other way.
# Test system: Zika virus NS2B-NS3 protease (unlinked complex)
# Assay: Primary screen GU Rhodamine qHTS for Zika virus inhibitors: Unlinked NS2B-NS3 protease assay (AID 1347159); further: nearly all actives have a fitted effect of over 60% in size
# Settings: Recombinant ZIKV NS2B-NS3 protease, Rhodamine110 substrate fluorescence; series mostly up to 107 µM; activity change, negative = inhibition: at the top concentration
# Method in brief: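 Enzyme 25 nM in Tris-HCl pH 8.0 + 0.01% Tween 20; compounds up to 114 microM, 15 min RT dark; + Rhod110 substrate 1.5 microM; read t0 and 15 min; delta fluorescence → % inhibition → 4-parameter Hill fit.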
# On the % scale 0 is the no-effect control and ±100 the full control effect; potency means the concentration at half of the fitted maximal effect.
Compound,"activity change, negative = inhibition",Potency
C/C=C(\C)C(=O)OC[C@H]1O[C@H](O[C@H]2O[C@H](CO)[C@@H](O)[C@H](O)[C@H]2O[C@@H]2O[C@H](CO)[C@@H](O)[C@H](O)[C@H]2O)[C@H](O[C@@H]2O[C@H](CO)[C@@H](O)[C@H](O)[C@H]2O)[C@@H](O)[C@@H]1O,22.3% [at 32.5 µM],
CC1OC(O[C@H]2CC[C@@]3(C)C(CC[C@]4(C)C3CC=C3C5CC(C)(C)CC[C@]5(C(=O)OC5OC(CO)C(OC6OCC(OC7OCC(O)C(O)C7O)C(O)C6O)C(O)C5O)CC[C@]34C)C2(C)C)C(O)C(O)C1OC1OC(CO)C(O)C(OC2OC(CO)C(O)C(O)C2O)C1O (stereo partly specified),1.81% [at 19.1 µM],
COc1cc(O[C@@H]2O[C@H](CO[C@H]3OC[C@](O)(CO)[C@H]3O)[C@@H](O)[C@H](O)[C@H]2O)cc(OC)c1O,25% [at 57.1 µM],
O=C(c1ccc(Cl)c([N+](=O)[O-])c1)N1CCN(c2ccccc2F)CC1,-7.65%,
CC(=O)O[C@@H]1CC2C(C)(C)C(=O)C=C[C@]2(C)C2CC[C@]3(C)C(=CC(=O)[C@@H]3c3ccoc3)[C@@]21C (stereo partly specified),2.17% [at 57.1 µM],
C=C1CC[C@@H]2C(C)(C)CCC[C@@]2(C)[C@@H]1CC/C(=C/C(=O)OC)COC(C)=O,15.1%,
C=CCc1ccc(O[C@@H]2O[C@H](CO)[C@@H](O)[C@H](O)[C@H]2O)c(O[C@@H]2O[C@H](CO)[C@@H](O)[C@H](O)[C@H]2O)c1,7.63% [at 57.1 µM],
CN(C)CCC[C@]1(c2ccc(F)cc2)OCc2cc(C#N)ccc21,21.6%,
CC1CCC2C(C(=O)O)=CC3(O)CC(C)(C)CC123 (stereo unspecified),12.5%,
CCOc1ncc(S(=O)(=O)N2CCN(CC)CC2)cc1-c1nc2c(CC)n(CCOC)nc2c(=O)[nH]1,3.13%,
COc1ccc(N2CCN(CCCNC(=O)Cn3c(=O)c4cccn4c4c(C)ccnc43)CC2)cc1,-7.37%,
CC(=O)OC[C@@]12C(=O)C[C@@H](C)[C@]3(C[C@@H](c4ccoc4)OC3=O)[C@H]1CC[C@H](OC(C)=O)[C@]21CO1,-22.8% [at 57.1 µM],
CS(=O)(=O)c1ccccc1N1CCN(c2nc3c(c(=O)[nH]2)CSCC3)CC1,-4.8%,
CC(=O)NCC1CN(c2ccc(-c3ccc(CNCc4cn[nH]n4)cc3)c(F)c2)C(=O)O1 (stereo unspecified),53.3%,
CC(=O)NC(Cc1c[nH]c2ccccc(=O)c12)C(=O)O (stereo unspecified),,22.4 µM (active)
Cc1cc(OCCN2CCOCC2)nn1-c1ccc2ccccc2c1,28%,
